In PubChem BioAssay AID1985 (Southern Research Specialized Biocontainment Screening …, 2009):
Out of some 2,300 compounds screened, about 1,000 (43%) were called active. No rule for the calls is given here. The set was probably picked from earlier hits. This is one part of the list. Results with a measured potency or affinity are listed apart.

Test: modified counter assay using GFP fluorescence, PhoP regulon inhibitor project, dose response (AID 1985)
Details: S. Typhi, 4 h; series mostly up to 150 µM
For `COc1ccc(CCC(=O)NCc2cn3ccccc3n2)cc1`, the outcome was “inactive”.
For `CCOC(=O)CSc1nnc2c(n1)C1(C)CCC2C1(C)C` (configuration not stated), the outcome was “inactive”.
In the case of `O=C(N/N=C/c1ccc(N2CCOCC2)cc1)c1ccc(O)cc1`, the outcome is reported as “inactive”.
For `CC(C)=CCN1CCN(Cc2nc(-c3ccccc3)cs2)CC1CCO` (configuration not stated), the outcome was “inactive”.
With `CC1CCCCN1S(=O)(=O)c1ccc(S(=O)(=O)NCCc2ccncc2)cc1` (configuration not stated) the outcome was “inactive”.
For `Brc1ccc2nc(-c3c[nH]c4ccccc34)cn2c1`, the outcome was “inactive”.
For `Cc1cccc(OCC(=O)NNc2c3ccccc3nc3ccccc23)c1`, the outcome was “inactive”.
For `CC1(C)CC(CCNC(=O)c2ccc(-n3cnnn3)cc2)CC(C)(C)N1`, the outcome was “inactive”.
In the case of `Cc1cc(=O)n(CC(C)C)c(O)c1C#N`, the outcome is reported as “inactive”.
For `Cc1onc(C(=O)/C=C/N(C)C)c1C(=O)Nc1nccs1`, the outcome was “inactive”.
In the case of `CCOc1ccccc1-c1cc(-c2ccccc2)nc2c1c(=O)n(C)c(=O)n2C`, the outcome is reported as “inactive”.
For `C=C(C)COc1ccc2c(C)c(CCC(=O)NC3CC3)c(=O)oc2c1`, the outcome was “inactive”.
For `N#Cc1ccc(-c2ccc(OCC(=O)NCCCN3CCCC3=O)cc2)cc1`, the outcome was “inactive”.
For `CC1(C)CC(=O)C(C(=O)/C=C/NCCc2ccccc2)C(=O)C1`, the outcome was “inactive”.
With `CC(C)(C)c1ccc(NC(=O)NCc2ccco2)cc1` the outcome was “inactive”.
With `Cc1ccc(SCc2[nH]nc3c2C(c2cccnc2)C(C#N)=C(N)O3)cc1` (configuration not stated) the outcome was “inactive”.
In the case of `Nc1cc(N2CCOCC2)c(Cl)cc1[N+](=O)[O-]`, the outcome is reported as “inactive”.
With `C=C(C)Cn1c(SCC#N)nc2ccccc2c1=O` the outcome was “inactive”.
With `COc1cccc(CNC23CC4CC(CC(C4)C2)C3)c1OCc1ccccc1` the outcome was “inactive”.
For `Cc1ccc(NC(=S)NCc2cccs2)cc1`, the outcome was “inactive”.
In the case of `Cc1ccc(NC(=S)NCc2cccnc2)cc1`, the outcome is reported as “inactive”.
With `COc1cccc(CNS(=O)(=O)c2ccc3c(c2)NC(=O)CS3)c1` the outcome was “inactive”.
With `CC(c1ccccc1)(c1ccccc1)c1ccncc1` the outcome was “inactive”.
For `CC(C)SCc1nc2ccccc2[nH]1`, the outcome was “inactive”.
With `Nc1cncc(C(=O)O)c1` the outcome was “inactive”.
For `C/C(=N\NC(=O)COc1ccccc1[N+](=O)[O-])c1cccs1`, the outcome was “inactive”.
In the case of `CCCC(=NCc1ccccc1)C1=C(O)C(C(=O)OC)C(C)(C)CC1=O` (configuration not stated), the outcome is reported as “inactive”.
In the case of `CN1C2=CC=CC=CC2=[N+](C)C12C=CC(=[N+]([O-])[O-])C=C2[N+](=O)[O-]` (configuration not stated), the outcome is reported as “inactive”.
In the case of `Cc1cc(Br)cc2cn[nH]c12`, the outcome is reported as “inactive”.
With `O=C(COc1ccc2ccccc2c1)Nc1nccs1` the outcome was “inactive”.
With `O=C(CCl)Nc1nccs1` the outcome was “inactive”.
For `O=C(Nc1ccccc1)Nc1cccc(Cl)c1`, the outcome was “inactive”.
With `CCCN1C(=O)c2ccc(C(=O)Nc3nccs3)cc2C1=O` the outcome was “inactive”.
For `Cc1[nH]c(=O)[nH]c(=O)c1S(=O)(=O)N1CCCC(C(=O)NCc2ccc3c(c2)OCO3)C1` (configuration not stated), the outcome was “inactive”.
With `COc1ccc(NC(=O)N(CCc2ccccc2)Cc2cc3c(C)cc(C)cc3[nH]c2=O)cc1` the outcome was “inactive”.
In the case of `CCCOc1ccc(N2C(=O)C3C(C(C)C)NC4(C(=O)c5ccccc5C4=O)C3C2=O)cc1` (configuration not stated), the outcome is reported as “inactive”.
For `COc1ccc(OC)c(S(=O)(=O)N2CCC(C(=O)NCc3ccccc3OC)CC2)c1`, the outcome was “inactive”.
In the case of `O=C(NCc1ccccc1)c1ccc(CNc2c(N3CCCC3)c(=O)c2=O)cc1`, the outcome is reported as “inactive”.
For `Cc1ccc(C(C(=O)NCCc2ccccc2)N(C(=O)c2csnn2)C2CC2)o1` (configuration not stated), the outcome was “inactive”.
For `CCC(C)(c1ccc(C(=O)OC)s1)c1ccc(C(=O)OC)s1`, the outcome was “inactive”.
For `CN1C(=O)/C(=C2/C=Cc3ccccc3N2CCCS(=O)(=O)O)SC1=S`, the outcome was “inactive”.
With `COc1ccccc1-n1c(SCC(=O)O)nnc1-c1ccc(S(=O)(=O)N2CCCCC2)cc1` the outcome was “inactive”.
In the case of `O=C(Nc1ccc(F)cc1)C1CCC(CNc2c(N3CCCCC3)c(=O)c2=O)CC1` (configuration not stated), the outcome is reported as “inactive”.
In the case of `COc1ccccc1Oc1coc2c(CN3CCN(C)CC3)c(O)ccc2c1=O`, the outcome is reported as “inactive”.
For `Cc1c(C(=O)N2CCN(Cc3ccccc3)CC2)sc2ncnc(N3CCOCC3)c12`, the outcome was “inactive”.
With `Oc1ccc(CN2CCN(c3ccccc3)CC2)c2cccnc12` the outcome was “inactive”.
For `CCCC(c1nnnn1Cc1ccc(OC)cc1)N1CCN(c2ccccc2OC)CC1` (configuration not stated), the outcome was “inactive”.
In the case of `Oc1c(CN2CCOCC2)cc(COCc2ccccc2)c2cccnc12`, the outcome is reported as “inactive”.
For `N#C/C(=C\c1ccc(O)c(O)c1)C(=O)c1ccc(O)c(O)c1`, the outcome was “inactive”.
For `COc1ccc(CNC(=O)CCC(=O)N2C[C@H]3C[C@H](C2)c2cccc(=O)n2C3)cc1`, the outcome was “inactive”.
With `CCOC(=O)Cc1nn(C)c(=O)c2ccccc12` the outcome was “inactive”.
For `O=C(/C=C/c1c(F)cccc1Cl)N1CCOCC1`, the outcome was “inactive”.
For `COc1cc(OC)nc(NC(=O)C(C)C)n1`, the outcome was “inactive”.
For `NC(=O)c1c(NC(=O)CSc2nc(N)cc(=O)[nH]2)sc2c1CCCC2`, the outcome was “inactive”.
In the case of `COCc1cc(=O)n2[nH]c(C)nc2n1`, the outcome is reported as “inactive”.
With `Nc1ccc(S(=O)(=O)Nc2ccc(Cl)nn2)cc1` the outcome was “inactive”.
With `CC1=C(c2ccccc2)SC2=NCCN21` the outcome was “inactive”.
With `CN(C)CCNC(=O)c1ccc(COc2ccc(Cl)cc2Cl)cc1` the outcome was “inactive”.
With `O=C(COc1ccc(Cl)cc1)N1CCCCC1` the outcome was “inactive”.
In the case of `O=C(NCc1cccnc1)c1ccc(COc2ccc(Cl)cc2)cc1`, the outcome is reported as “inactive”.
With `Clc1ccc(OCc2nn3c(C4CCCCC4)nnc3s2)c(Cl)c1` the outcome was “inactive”.
In the case of `CC(=O)Nc1nc(C)c(-c2csc(Nc3ccc(O)cc3)n2)s1`, the outcome is reported as “inactive”.
With `Cc1c(O)cccc1C(=O)N[C@@H](CSc1ccccc1)[C@H](O)CN1C[C@H]2CCCC[C@H]2C[C@H]1C(=O)NC(C)(C)C` the outcome was “inactive”.
With `CCc1nc(SCC(=O)NCCc2ccccc2)c2c(=O)n(C)c(=O)n(C)c2n1` the outcome was “inactive”.
In the case of `Cc1cc(=O)oc2c(CN(C)Cc3ccccc3)c(O)ccc12`, the outcome is reported as “inactive”.
For `O=C(N/N=C\c1ccc(F)cc1)c1ccc(F)cc1`, the outcome was “inactive”.
In the case of `CC(C)CNC(CC(=O)O)c1ccccc1` (configuration not stated), the outcome is reported as “inactive”.
In the case of `CC(c1cccnc1)N(CCN(C)C)C(=O)Nc1ccc(Cl)c(Cl)c1` (configuration not stated), the outcome is reported as “inactive”.
For `CN(CCOc1ccc(Cl)cc1)CC(O)c1ccccc1` (configuration not stated), the outcome was “inactive”.
In the case of `CCS(=O)(=O)N1CCC(C(=O)NCc2cc(OC)ccc2OC)CC1`, the outcome is reported as “inactive”.
With `O=[N+]([O-])c1ccc(CN2CCSCC2)cc1` the outcome was “inactive”.
In the case of `CNC(CC(=O)c1ccc([N+](=O)[O-])cc1)C(Cl)(Cl)Cl` (configuration not stated), the outcome is reported as “inactive”.
In the case of `COc1ccc(Cl)cc1NC(=O)CN(C)CC(=O)Nc1ccccc1C(F)(F)F`, the outcome is reported as “inactive”.
For `Cn1nnnc1SCc1nnc(-c2ccccc2Br)o1`, the outcome was “inactive”.
With `O=C(Nc1ccc(Cl)cc1)N1CCOC12CCC1(CC2)OCCO1` the outcome was “inactive”.
With `Cc1cc(=O)oc2cc(OCC(=O)NC3CCCC3)ccc12` the outcome was “inactive”.
In the case of `COc1ccc(Nc2c3c(nc4ccccc24)CCC3)cc1`, the outcome is reported as “inactive”.
In the case of `Cc1cccc(Nc2c3c(nc4ccccc24)CCC3)c1`, the outcome is reported as “inactive”.
With `Cc1ccc(CSc2nc3c(c(=O)[nH]2)CCC3)cc1` the outcome was “inactive”.
With `FC(F)(F)c1ccccc1NC1=NCCC1` the outcome was “inactive”.
For `CCCCNCCCOc1cccc(Cl)c1Cl`, the outcome was “inactive”.
With `COc1ccccc1/C=N/N1C(=O)c2cccc3cccc(c23)C1=O` the outcome was “inactive”.
For `O=C(NC(=S)Nc1ccc(S(=O)(=O)Nc2nccs2)cc1)c1cccnc1`, the outcome was “inactive”.
In the case of `C=CCSc1nnc(NC(=O)CSc2nc3ccccc3o2)s1`, the outcome is reported as “inactive”.
In the case of `CCOC(=O)c1nc2cc3n(c(CC(C)C)c-2c1C)CC(C)=C3C`, the outcome is reported as “inactive”.
For `NS(=O)(=O)c1ccc(CCNC(=O)C(=O)C2C(=O)Nc3ccccc32)cc1` (configuration not stated), the outcome was “inactive”.
With `COc1ccccc1-c1cc2nc(C)c(CCC(=O)NC(C)CCc3ccco3)c(C)n2n1` (configuration not stated) the outcome was “inactive”.
In the case of `CC(C)C(=O)Nc1ccccc1-c1nc2ccccc2[nH]c1=O`, the outcome is reported as “inactive”.
For `COc1cccc(NC(=O)CN(C)C(C)C(=O)Nc2ccc(S(=O)(=O)N3CCOCC3)cc2)c1` (configuration not stated), the outcome was “inactive”.
With `O=C(Nc1ccc(S(=O)(=O)N2CCCC2)cc1)c1cccnc1` the outcome was “inactive”.
For `N/C(=N\OC(=O)COc1ccc2ccccc2c1)c1ccccn1`, the outcome was “inactive”.
For `COc1ccc(N(C(=O)c2cccnc2)S(=O)(=O)c2ccc(F)cc2)cc1`, the outcome was “inactive”.
For `CCOC(=O)C(O)(NC(=O)c1cccnc1)C(F)(F)F` (configuration not stated), the outcome was “inactive”.
In the case of `N/C(=N\OC(=O)C(c1ccccc1)c1ccccc1)c1ccncc1`, the outcome is reported as “inactive”.
With `O=C1CCCC2=C1C(c1ccncc1)Nc1ccccc1N2` (configuration not stated) the outcome was “inactive”.
In the case of `COCCNC(=O)Cn1cnc2c1c(=O)n(C)c(=O)n2C`, the outcome is reported as “inactive”.
In the case of `c1ccc2sc(N3CN(CCN4CCOCC4)CN(c4nc5ccccc5s4)C3)nc2c1`, the outcome is reported as “inactive”.
With `CN(C)CCOC(=O)c1sc2ccccc2c1Cl` the outcome was “inactive”.
With `CC1CCN(c2nc3ccc(C(=O)NCCCN4CCCCC4)cc3s2)CC1` the outcome was “inactive”.
For `CN1CCN(c2ccccc2NC(=O)c2sc3ccccc3c2Cl)CC1`, the outcome was “inactive”.
In the case of `COc1ccc2sc(N(CCCN(C)C)C(=O)c3ccc(S(=O)(=O)N4CCc5ccccc5C4)cc3)nc2c1`, the outcome is reported as “inactive”.
In the case of `COc1cc(CNCCCN2CCOCC2)c(Br)cc1OCC(=O)Nc1ccccc1C`, the outcome is reported as “inactive”.
For `CCc1c(C)nc2cc(-c3cc(OC)cc(OC)c3)nn2c1N1CCCC1`, the outcome was “inactive”.
For `Cc1ccc(C2CC(=O)NC(SCCC(C)C)=C2C#N)cc1` (configuration not stated), the outcome was “inactive”.
In the case of `COc1ccc2c(c1)c1nc(SCC(C)C)n(CCO)c(=O)c1n2C`, the outcome is reported as “inactive”.
For `O=S(=O)(c1ccccc1)c1nc(-c2cccs2)oc1NCC1CCCO1` (configuration not stated), the outcome was “inactive”.
With `O=C(NCC1CCCO1)c1cc2ccccc2oc1=O` (configuration not stated) the outcome was “inactive”.
For `O=C(O)c1ccc(CSc2nnnn2C2CCCCC2)cc1`, the outcome was “inactive”.
In the case of `Cc1cc(NC(=O)COC(=O)c2cccc(S(=O)(=O)N(C)C3CCCCC3)c2)no1`, the outcome is reported as “inactive”.
For `O=C(O)Cn1c(=O)c2c3c(sc2n(Cc2ccccc2F)c1=O)CCCC3`, the outcome was “inactive”.
For `CC1(C)Oc2ccc3ccc(=O)oc3c2/C(=C/NCCN/C=C2\C(=O)C(C)(C)Oc3ccc4ccc(=O)oc4c32)C1=O`, the outcome was “inactive”.
For `Cc1cccc(N(C(=O)CCC(=O)Nc2ccccn2)C(C(=O)NC(C)C)c2ccc(O)cc2)c1` (configuration not stated), the outcome was “inactive”.
In the case of `CCN1CCN(C(=O)/C=C/c2cccc(Cl)c2)CC1`, the outcome is reported as “inactive”.
For `CCN1CCN(C(=O)Cc2coc3cc(C)cc(C)c23)CC1`, the outcome was “inactive”.
For `CN1CCN(C(=O)CSc2ccc(Cl)cc2)CC1`, the outcome was “inactive”.
For `O=C(O)c1cc2cc(F)ccc2[nH]1`, the outcome was “inactive”.
In the case of `CCN1CCN(C(=O)c2cc3ccc(OC)cc3[nH]2)CC1`, the outcome is reported as “inactive”.
